{"source": "PubChem BioAssay AID488969", "about": "(Vanderbilt High Throughput Screening Facility, 2010)", "note": "In all, about 110,000 compounds were measured (“z-score”: median about -0.1, highest 2% from about 2 on). The sample holds the highest values, similar compounds and a random draw of the others, so the mix is not that of the screen. Activity calls are given as the source filed them.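 The calls were made as follows: active = z-score in the third read window above 3 or below -3; inactive = the rest.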"}
{"biological_target": "Metabotropic glutamate receptor 8 (Rattus norvegicus) (UniProt P70579)", "sequence (P70579 whole entry, looked up)": "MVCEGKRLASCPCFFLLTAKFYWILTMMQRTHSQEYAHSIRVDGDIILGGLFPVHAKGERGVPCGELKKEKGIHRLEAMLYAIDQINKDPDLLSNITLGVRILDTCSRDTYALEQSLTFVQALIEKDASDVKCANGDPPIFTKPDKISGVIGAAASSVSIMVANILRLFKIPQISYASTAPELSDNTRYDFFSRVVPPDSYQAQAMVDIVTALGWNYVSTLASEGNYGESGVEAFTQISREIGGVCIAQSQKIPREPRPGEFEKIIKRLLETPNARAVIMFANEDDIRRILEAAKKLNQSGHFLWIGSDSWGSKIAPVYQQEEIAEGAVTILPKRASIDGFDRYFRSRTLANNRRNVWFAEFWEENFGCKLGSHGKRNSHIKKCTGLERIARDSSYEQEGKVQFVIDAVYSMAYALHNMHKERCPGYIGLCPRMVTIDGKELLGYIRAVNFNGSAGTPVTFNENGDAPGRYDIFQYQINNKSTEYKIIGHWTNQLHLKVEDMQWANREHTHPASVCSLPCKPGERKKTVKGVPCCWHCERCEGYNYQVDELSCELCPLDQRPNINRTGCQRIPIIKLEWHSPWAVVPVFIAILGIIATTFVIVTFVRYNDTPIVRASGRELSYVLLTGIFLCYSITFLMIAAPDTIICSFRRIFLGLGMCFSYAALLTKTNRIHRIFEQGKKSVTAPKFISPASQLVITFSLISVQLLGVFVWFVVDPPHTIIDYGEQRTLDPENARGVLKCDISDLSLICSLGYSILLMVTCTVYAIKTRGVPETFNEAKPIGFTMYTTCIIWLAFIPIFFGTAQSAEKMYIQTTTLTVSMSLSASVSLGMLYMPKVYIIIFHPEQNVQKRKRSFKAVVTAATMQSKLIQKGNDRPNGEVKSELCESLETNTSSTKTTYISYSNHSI", "assay": "rat mGluR8 modulators via GIRK flux, primary screen, cell-based, thallium flux, HTS (AID 488969)", "conditions": "HEK293 rat mGluR8, GIRK (G protein-gated inwardly rectifying potassium channel) thallium flux, FluoZin2; at 10 µM; stronger effect = higher value; submaximal glutamate (EC20) added with thallium"}
{"smiles": "Cc1cccc(NC(=O)NC(C)CCc2ccccc2)c1", "note": "(stereo unspecified)", "z-score": "4.17 (active)"}
{"smiles": "O=C(NC(=S)Nc1nc2c(ccc3ccccc32)s1)c1cccs1", "z-score": 2.78}
{"smiles": "CCn1cc(C2=NCCO2)c2ccccc21", "z-score": 2.2}
{"smiles": "Cc1cccc(NC(=O)NC(=S)NC(=O)c2ccccc2)c1", "z-score": 2.86}
{"smiles": "O=C(Nc1cccc(NC(=O)c2cccs2)c1)c1ccco1", "z-score": -0.313}
{"smiles": "COc1ccc(/C=C2\\NC(=S)N(CC3CCCO3)C2=O)c(OC)c1", "note": "(stereo unspecified)", "z-score": 0.39}
{"smiles": "Cn1cccc1Cc1nnc(SCC(=O)N2CCCCCC2)n1-c1ccc(F)cc1", "z-score": 2.24}
{"smiles": "N#Cc1c(-c2cccnc2)c2c([nH]c1=S)CCCC2", "z-score": -0.285}
{"smiles": "O=S1(=O)CC(NCc2ccccc2)C(Nc2ccccc2)C1", "note": "(stereo unspecified)", "z-score": 2.43}
{"smiles": "COC(=O)c1cc(O)c(OCc2ccccc2)c(O)c1", "z-score": -0.276}
{"smiles": "CCCNC(=O)COC(=O)c1cc(SC)ccc1Cl", "z-score": 0.561}
{"smiles": "CCn1cnc2sc(C(=O)Nc3ccc4c(c3)OCO4)c(C)c2c1=O", "z-score": -0.145}
{"smiles": "CCOC(=O)c1ccc(NC(=O)CN2C(=O)CNC2=O)cc1", "z-score": -0.263}
{"smiles": "CC(C)CNS(=O)(=O)c1ccc(S(=O)(=O)NC2CCOC(C)(C)C2)cc1", "note": "(stereo unspecified)", "z-score": -0.235}
{"smiles": "CN(C)CCNc1oc(-c2cccc(Cl)c2)nc1C#N", "z-score": 2.54}
{"smiles": "Cc1ccc(Cn2c(=N)n(CC(O)c3ccco3)c3ccccc32)cc1", "note": "(stereo unspecified)", "z-score": 1.09}
{"smiles": "Cc1c(C(=O)NCC2COc3ccccc3O2)oc2ccc(S(=O)(=O)N(C)C3CCCCC3)cc12", "note": "(stereo unspecified)", "z-score": -0.0918}
{"smiles": "COc1ccc(Nc2cc(C(=O)NCc3ccco3)c3ccccc3n2)cc1", "z-score": -0.00632}
{"smiles": "CCN(CC)CCCNC(=O)c1cc(-c2ccc(Cl)cc2)on1", "z-score": 1.7}
{"smiles": "CC(C)(C)c1ccc(C(=O)NCc2cccnc2)cc1", "z-score": 0.116}
{"smiles": "Cc1nc2ccsc2c(=O)n1-c1ccc(Cl)cc1", "z-score": -0.0701}
{"smiles": "Cc1cccc(NCc2ccccc2O)c1C", "z-score": 0.825}
{"smiles": "Cc1cc(C)nc(SCc2nnc(SCC(=O)NCc3ccco3)n2-c2ccccc2)n1", "z-score": -0.73}
{"smiles": "O=C(CSc1ccc2nnc(-c3ccc(Cl)cc3)n2n1)N1CCCc2ccccc21", "z-score": 0.00121}
{"smiles": "Oc1oc(-c2cccc3ccccc23)nc1/C=N/c1nccs1", "z-score": "7.77 (active)"}
{"smiles": "O=S(=O)(Cc1cc(Cl)nc(-c2ccccc2)n1)c1ccccc1", "z-score": -0.303}
{"smiles": "Cn1c(Cc2ccccc2)nnc1SCC(=O)NC1CCCCC1", "z-score": 0.0891}
{"smiles": "CCc1cc(C(N)=O)c(NC(=O)c2ccc(OC)cc2)s1", "z-score": "3.98 (active)"}
{"smiles": "Cc1cc(N2CCN(c3ccccc3Cl)CC2)n2cc(-c3ccccc3)nc2n1", "z-score": 0.105}
{"smiles": "CC(C)(C)c1ccc(-c2conc2N)cc1", "z-score": 2.09}
{"smiles": "CCOc1ccc(-c2nc(-c3ccccc3)no2)cc1OCC", "z-score": 1.62}
{"smiles": "Cn1c2c(c(O)c(-c3ccccc3)c1=O)C(=O)CC(C)(C)C2", "z-score": -0.119}
{"smiles": "COc1cc(NC(=O)CN(C)Cc2ccc(OC(F)F)cc2)c(C)cc1[N+](=O)[O-]", "z-score": -0.0913}
{"smiles": "Cc1cc(/C=N\\NC(=O)CC(=O)NC2CCCCC2)c(C)n1-c1cccc(Cl)c1Cl", "z-score": -0.438}
{"smiles": "COC(=O)c1ccc2nc(Nc3nc4ccc(F)cc4s3)sc2c1", "z-score": 0.254}
{"smiles": "COn1c(=O)c(=O)n(O)c2ccccc21", "z-score": -0.141}
{"smiles": "CN(C)C(=O)COc1ccc2ccc(=O)oc2c1", "z-score": -0.168}
{"smiles": "CCOCCc1nnc(NC(=O)c2cccs2)s1", "z-score": -0.0424}
{"smiles": "O=C(COc1ccc(S(=O)(=O)NC2CCCCC2)cc1Cl)Nc1ccc2c(c1)OCO2", "z-score": 0.2}
{"smiles": "CCc1ccc(N=c2c([N+](=O)[O-])nn(-c3ccccc3)n2O)cc1", "z-score": -0.133}
{"smiles": "COc1ccc(NC(=O)C(=O)NNC(=O)c2cccs2)cc1", "z-score": "7.11 (active)"}
{"smiles": "Cc1c(C(C)(C)C)c(C=S)n2ccccc12", "z-score": -0.503}
{"smiles": "S=c1[nH]nc(-c2ccco2)n1Cc1ccccc1", "z-score": 0.271}
{"smiles": "COc1ccc(C(=O)NCc2nnc(SCC(=O)NCc3ccc(F)cc3)o2)cc1", "z-score": -0.134}
{"smiles": "S=c1nc(-c2ccc(Br)cc2)oc2c1CCCC2", "z-score": "4.2 (active)"}
{"smiles": "O=C(NCc1ccccn1)c1cc(-c2ccccc2)nc2ccccc12", "z-score": -0.314}
{"smiles": "O=C(CCCCCN1C(=O)c2ccccc2C1=O)Nc1ccc(F)cc1", "z-score": -0.0499}
{"smiles": "COc1ccc(C2C3=C(CC(C)(C)CC3=O)Oc3ncn(CCO)c(=N)c32)cc1OC", "note": "(stereo unspecified)", "z-score": 0.234}
{"smiles": "CCn1cc(C(=O)NC(=S)Nc2sc3c(c2C(=O)OC)CCCCCC3)cn1", "z-score": -0.247}
{"smiles": "COc1ccc(OC)c(-n2c(-c3cnccn3)n[nH]c2=S)c1", "z-score": -0.441}
{"smiles": "CCN(CCO)c1ncnc2c1sc1nc(C(C)C)c3c(c12)CC(C)(C)OC3", "z-score": -0.241}
{"smiles": "CO/N=C/c1ccc(Sc2ccccc2)c([N+](=O)[O-])c1", "z-score": -0.0163}
{"smiles": "COC(=O)c1cc(NC(=O)C2CC2)cc(C(=O)OC)c1", "z-score": 0.0071}
{"smiles": "O=C(NC(=S)Nc1ccccc1N1CCCC1)c1ccccc1[N+](=O)[O-]", "z-score": "7.29 (active)"}
{"smiles": "N#CCCn1c(SCC(=O)NCC2CCCO2)nc2ccccc21", "note": "(stereo unspecified)", "z-score": -0.368}
{"smiles": "CCCNC(=O)C1CCN(S(=O)(=O)c2ccc(-c3nn[nH]n3)cc2)CC1", "z-score": -0.171}
{"smiles": "CC(C)NS(=O)(=O)c1cccc2nsnc12", "z-score": -0.236}
{"smiles": "COc1ccccc1C(=O)NNC(=O)c1ccc(F)cc1", "z-score": 0.0416}
{"smiles": "COc1cccc(C(=O)Nc2nnc(-c3cccs3)o2)c1", "z-score": 0.124}
{"smiles": "Cc1ccc(NC(=O)CSc2nc3ccccc3c(=O)n2CCCN2CCCCC2)cc1C", "z-score": 0.975}
{"smiles": "Cc1ccsc1/C=N/NC(=O)c1sccc1C", "z-score": "5.91 (active)"}
{"smiles": "O=C(NCC1CCCO1)C(c1cccs1)N(Cc1ccccc1Cl)C(=O)c1ccc(-c2ccccc2)[nH]1", "note": "(stereo unspecified)", "z-score": 2.14}
{"smiles": "CCc1nnc(NC(=O)CSc2nnc(-c3cccnc3)n2CCc2ccccc2)s1", "z-score": 0.167}
{"smiles": "Cc1noc2c1C(c1ccc(N(C)C)cc1)C1=C(CC(C)(C)CC1=O)N2", "note": "(stereo unspecified)", "z-score": -0.142}
{"smiles": "C=CCNC(=O)c1nn2cccnc2c1Cl", "z-score": -0.068}
{"smiles": "Fc1cccc2sc(Nc3nc4c(F)cccc4s3)nc12", "z-score": 2.09}
{"smiles": "O=C(NCCSc1c[nH]c2ccccc12)c1ccc(Br)o1", "z-score": -0.00412}
{"smiles": "CC(C)C(=O)Nc1cccc(NC(=O)c2cc3ccccc3o2)c1", "z-score": "7.7 (active)"}
{"smiles": "CC1CN(Cc2cc(=O)[nH]c(C3CC3)n2)CC(C)O1", "note": "(stereo unspecified)", "z-score": -0.155}
{"smiles": "Cc1ccccc1OCc1nnc(SCc2cc(=O)[nH]c3ccccc23)n1-c1ccccc1", "z-score": 0.00735}
{"smiles": "CCN1C(=O)/C(=C/c2ccc(C)s2)NC1=S", "z-score": "15.1 (active)"}
{"smiles": "Cc1ccnc(SCC(=O)Nc2c(C)n(C)n(-c3ccccc3)c2=O)n1", "z-score": -0.181}
{"smiles": "CCN(CC)CCCN1C(=O)c2oc3ccccc3c(=O)c2C1c1cc(OC)ccc1OC", "note": "(stereo unspecified)", "z-score": 0.517}
{"smiles": "FC(F)(F)Oc1ccc(NC(=S)NCc2ccccc2)cc1", "z-score": "3.23 (active)"}
{"smiles": "COc1cc(/C=C2/SC(=S)NC2=O)ccc1OS(=O)(=O)c1ccc(C)cc1", "z-score": -2.12}
{"smiles": "CS(=O)(=O)N1Cc2ccccc2CC1C(=O)OCC(=O)Nc1ccc2ccccc2c1", "note": "(stereo unspecified)", "z-score": 0.0644}
{"smiles": "CC(=O)Nc1ccc(Oc2ncccn2)cc1", "z-score": "7.84 (active)"}
{"smiles": "O=C(/C=C/c1ccc(F)cc1)N1CCCN(C(=O)/C=C/c2ccc(F)cc2)CC1", "z-score": -0.668}
{"smiles": "C/C(=N\\NC(=O)c1nonc1N)c1cccs1", "z-score": 0.127}
{"smiles": "O=C(COC(=O)c1ccco1)Nc1nc2ccccc2s1", "z-score": 0.111}
{"smiles": "Cc1cc(C)nc(N2CCCC(C(=O)NCCc3cccc(F)c3)C2)n1", "note": "(stereo unspecified)", "z-score": -0.0417}
